Vaccinia mCherry = inhibitors of vaccinia virus infection (mCherry reporter signal); Vaccinia virus mCherry reporter infection, fluorescence; Potency, µM (series often up to 36.5 µM), most hits filed as inhibitors; 310,000 tested, 0.63% active; calls by dose curve; tested in A549 cells; further: nearly all actives have a fitted effect of over 35% in size
LASV entry inh = blocks Lassa virus binding to or entry into cells; AID 540256; Lassa virus pseudotype entry inhibition, cell reporter; 300,000 tested, 1.2% active; Potency, µM (highest dose often 37.9 µM), actives largely listed as inhibitors; calls by dose curve; tested in HEK293 cells; further: nearly all actives have a fitted effect of over 50% in size
Marburg entry inh = inhibitors of Marburg virus binding or cell entry; Marburg virus pseudotyped entry inhibition, cell reporter; Potency, µM (titrated, usually from 37.8 µM), usual class: inhibitors; 300,000 tested, 1.8% active; AID 540276; calls by dose curve; tested in HEK293 cells
VACV Venus inh = inhibitors of vaccinia virus (Venus reporter); AID 720580; Vaccinia virus Venus reporter expression, fluorescence; Potency, µM (highest dose often 36.5 µM), usual class: inhibitors; 330,000 tested, 0.46% active; calls by dose curve; tested in A549 cells; further: nearly all actives have a fitted effect of over 30% in size
A number is an active result; n = inactive; u = inconclusive; x = no result given. An excerpt weighted towards active compounds, which were near 2.5% of everything screened.

SMILES	Vaccinia mCherry	LASV entry inh	Marburg entry inh	VACV Venus inh
Cc1ccc(-n2[nH]c(C)c(C=NC34CN5CN(CN(C5)C3)C4)c2=O)cc1C	x	n	n	n
O=C(C1CCC(CNS(=O)(=O)c2cccs2)CC1)N1CCN(c2ccc(F)cc2)CC1 (stereo not drawn)	u	u	3.2µM	n
COc1ccc(NS(=O)(=O)c2cc(NC(=O)c3ccc(Cl)cc3)ccc2N2CCOCC2)cc1	u	u	1.12µM	n
Cc1ccc(C(=O)NCCc2nnc3n2CCN(C(=O)c2ccnc(Cl)c2)CC3)cc1	n	x	x	n
CCCCN(C)C(=O)c1cc2cc3ccc(OC)cc3nc2s1	x	u	10.3µM	x
COCc1ccc(C(=O)N2CCCC(CCC(=O)NCc3ccccc3F)C2)o1 (stereo not drawn)	n	n	5.62µM	n
Cn1c(C(=O)N2CCCC(C(=O)NCc3cccs3)C2)cc2sccc21 (stereo not drawn)	n	n	n	n
Cc1ccc(N(C(=O)CNC(=O)c2ccco2)C(C(=O)NC2CCCCC2)c2cccnc2)cc1C (stereo not drawn)	n	n	n	n
COc1cccc(CNc2ccc(N3CCCCC3)cc2)c1OC	x	u	u	n
COc1ccccc1-n1cc(CN2CCC3(CCC(CNC(=O)c4ccccc4)O3)CC2)cn1 (stereo not drawn)	n	x	x	n
CCOC(=O)CCc1ccc(NC(=O)/C=C/c2ccc([N+](=O)[O-])o2)cc1	u	7.1µM	u	13µM
COC(=O)N/N=C/c1cn(Cc2ccccc2Cl)c2ccccc12	u	n	n	n
O=C(C1CCCCC1)N1CCN(c2ccnc3cc(Cl)ccc23)CC1	n	7.9µM	u	n
CN[C@@H]1C[C@H](c2ccc(Cl)c(Cl)c2)c2ccccc21	x	x	4.61µM	x
O=C(COc1ccc(S(=O)(=O)N2CCOCC2)cc1Cl)NC1CCCCC1	n	n	n	n
O=C(O)c1ccccc1C(=O)Nc1ccccc1	x	u	n	x
COc1ccc(Nc2ncc3c(n2)CC(c2ccc(OC)cc2)CC3=O)cc1 (stereo not drawn)	n	u	u	n
S=C(N/N=C/c1ccc2ncccc2c1)Nc1ccccc1	7.94µM	x	x	11.2µM
COc1cccc(CNn2c(-c3cccc(C)c3)nc3ccccc3c2=O)c1	n	18µM	u	n
O=Cc1cc2ccccc2nc1SCc1ccc(Cl)c(Cl)c1	n	u	2.24µM	n
COc1ccc(-n2c(=S)[nH]c3cc(C(=O)Nc4ccccc4OC)ccc3c2=O)c(OC)c1	n	6.3µM	n	n
c1ccc(COc2ccc(Oc3nc(N4CCCCC4)nc(N4CCOCC4)n3)nn2)cc1	n	5.8µM	u	n
CN(C[C@H](O)COc1ccc(OC[C@H](O)CN(C)C2CCCCC2)cc1)C1CCCCC1	x	x	10µM	x
CCN1CCCC1CNC(=O)C1CCN(Cc2nc(-c3cccc(Br)c3)oc2C)CC1 (stereo not drawn)	n	11µM	3.5µM	n
c1ccc2c(CCc3c[nH]c4ccccc34)ccnc2c1	u	x	x	n
SMILES	Vaccinia mCherry	LASV entry inh	Marburg entry inh	VACV Venus inh
c1ccc(-c2noc(-c3ccc4c(c3)OCO4)n2)nc1	n	0.41µM	u	n
CCc1cc2c(nc1CC)CCN(CCC(C)=NOC[C@@H](O)[C@H]1O[C@@H]3OC(C)(C)O[C@H]3[C@@H]1O)C2	x	x	n	x
O=C(Nc1nc2cc3c(cc2s1)OCCO3)c1ccc([N+](=O)[O-])o1	u	u	n	n
COc1ccc(NC(=O)c2cc(C(C)C)on2)c(OC)c1	n	x	x	n
CCNc1nc(Oc2ccccc2)nc(O[C@@H](C)C(=O)OCC)n1	x	x	n	x
O=C(NC(=O)N1CCCc2ccccc21)c1ccccc1	n	n	n	n
COc1ccccc1OCCn1cc(/C=N/NC(=O)c2ccncc2)c2ccccc21	n	u	n	n
COc1cc(OC)cc(C(=O)Nn2c(C)nc3ccccc3c2=O)c1	n	n	n	n
O=C(Nc1cnn(Cc2ccc(Cl)cc2)c1)c1cccs1	n	x	x	n
CC1=C(C(=O)OCCNC(=O)c2ccccc2O)C(c2ccccc2[N+](=O)[O-])C(C(=O)OCC2CCCO2)=C(C)N1 (stereo not drawn)	n	10µM	u	u
CCN(c1cccc(C(F)(F)F)c1)S(=O)(=O)c1ccc2c(c1)CCN2C(C)=O	u	18µM	u	u
CCOc1ccc(-n2c(=O)[nH]cc(C(=O)N3CCc4ccccc43)c2=O)cc1	u	n	n	2.8µM
NC(=O)CSc1nnc(-c2ccc(S(=O)(=O)N3CCCC3)cc2)o1	u	n	n	3.2µM
COc1cc2c(NC3CCN(C)CC3)nc(N3CCCN(C)CC3)nc2cc1OCCN(C)CCN(C)C	n	x	x	n
O=[N+]([O-])c1cc(C(F)(F)F)cc([N+](=O)[O-])c1N1CCN(S(=O)(=O)c2ccccc2)CC1	n	n	n	n
COc1ccc(CN2CCCC(n3cc(C(=O)NC4CCCC4)nn3)C2)c2ccccc12 (stereo not drawn)	n	x	x	n
NC(=S)N/N=C/c1ccccc1OCCSc1ccc(Cl)cc1	0.0891µM	3.66µM	u	0.316µM
COc1ccc(C2C(C#N)=C(N)Oc3cc4c(cc32)OCO4)cc1 (stereo not drawn)	u	u	5.8µM	n
CCC(C)(C)n1nnnc1C(c1ccccc1)N1CCN(Cc2ccccc2)CC1 (stereo not drawn)	n	n	n	n
Cc1cc2cc(CN(CC3CCCO3)C(=S)Nc3ccccc3)c(=O)[nH]c2cc1C (stereo not drawn)	n	7.1µM	u	u
CCN1C(=O)N(C)C(c2ccccc2)C(C(C)=O)=C1C (stereo not drawn)	x	x	n	x
CC(=O)Oc1ccc(-c2nc(-c3ccccc3)no2)cc1	n	x	x	n
O=C(c1cccc(S(=O)(=O)N2CCN(c3ccc(F)cc3)CC2)c1)N1CCCC(C(F)(F)F)C1 (stereo not drawn)	u	u	7.9µM	n
CN1CCN(c2nc(Nc3cccc(C(F)(F)F)c3)nc(N3CCOCC3)n2)CC1	x	u	21µM	x
CN(CC(O)COc1ccc(OCC(O)CN(C)C2CCCCC2)cc1)C1CCCCC1 (stereo not drawn)	n	u	10µM	n
SMILES	Vaccinia mCherry	LASV entry inh	Marburg entry inh	VACV Venus inh
CCN(CC)C(=O)[C@H]1C[C@H](CC(=O)NCCCOC)C(=O)N2CCc3c([nH]c4cc(-c5ccco5)ccc34)[C@]12C	n	x	x	n
S=C(N/N=C/c1cccs1)NC1CC2CCC1C2 (stereo not drawn)	n	n	u	n
COc1cc(OC)c(C(=O)C=Cc2ccc(OC)c(OC)c2)c(OC)c1	10µM	u	u	u
N#C/C(=N/O)c1nc(-c2ccccc2)cs1	x	x	n	x
COc1ccccc1C1CN(CC(=O)NCC2OCCc3ccccc32)Cc2ccccc2O1 (stereo not drawn)	n	x	x	n
Cc1ccc(C(=O)NCCc2nnc3n2CCN(Cc2ccnc4ccccc24)CC3)c(C)c1	n	x	x	n
CCN(Cc1ccccc1)S(=O)(=O)c1ccc(C(=O)N(CCCN(C)C)c2nc3c(F)cccc3s2)cc1	n	u	8.9µM	n
COc1cc(OC)cc(-c2nc3ccccc3c(=O)n2OC(=O)c2ccc(C)c(C)c2)c1	u	u	11µM	u
O=c1[nH]c(Nc2nc3ccccc3o2)nc2c1CCCC2	u	5.17µM	6.51µM	u
CCn1c(=N)n(CC(O)COc2cccc(C)c2)c2ccccc21 (stereo not drawn)	x	n	u	x
Cc1ccc2cc(CN(Cc3ccco3)C(=O)c3cccs3)c(=O)[nH]c2c1	u	u	1.3µM	u
Oc1ccc(/C=N/n2c(-c3ccco3)csc2=Nc2cccnc2)c(O)c1	10µM	u	u	10µM
O=C(OCCC12CC3CC(CC(C3)C1)C2)c1ccc(NCc2cc(O)ccc2O)cc1	n	1.26µM	1.78µM	u

Assay outcomes from PubChem BioAssay.
